For 28 compounds, activity change, negative = inhibition and Potency results are on record in PubChem BioAssay (NCATS).

Inconclusive results are not listed. Where a call stands in place of a potency, no number is given. Values without a mark were called inactive. Active and inactive are the calls of the source. The call rests on the fitted dose curve; in most records, active means well fitted inhibition curve with a large enough effect; inconclusive means small, poorly fitted or top-dose-only effect; inactive means flat fitted curve, though single readings scatter. Peptide text beside a SMILES is read from it.
Potency means the concentration at half of the fitted maximal effect.

The target of this assay is Ubiquitin carboxyl-terminal hydrolase 1 (Homo sapiens) (UniProt O94782). The assay can be described thus: Inhibitors of USP1/UAF1: Pilot qHTS (AID 504865). Further: nearly all actives have a fitted effect of over 35% in size.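 On activity change, negative = inhibition: rhodamine fluorescence freed from ubiquitin-rhodamine substrate followed over time; top concentration of the series differs between compounds.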 The settings on record: purified USP1/UAF1, Ub-rhodamine cleavage fluorescence; series mostly up to 114 µM. Put shortly: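 In 50mM HEPES pH 7.8 containing 0.5mM EDTA, 1mM TCEP, 0.1 mg/ml BSA and 0.01% Tween-20, 1nM USP1/UAF1 is exposed to compound for 15 min, then Ub-Rho (150nM final) is added and fluorescence is read over time.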
Ubiquitin carboxyl-terminal hydrolase 1 (Homo sapiens), sequence (O94782 whole entry, looked up): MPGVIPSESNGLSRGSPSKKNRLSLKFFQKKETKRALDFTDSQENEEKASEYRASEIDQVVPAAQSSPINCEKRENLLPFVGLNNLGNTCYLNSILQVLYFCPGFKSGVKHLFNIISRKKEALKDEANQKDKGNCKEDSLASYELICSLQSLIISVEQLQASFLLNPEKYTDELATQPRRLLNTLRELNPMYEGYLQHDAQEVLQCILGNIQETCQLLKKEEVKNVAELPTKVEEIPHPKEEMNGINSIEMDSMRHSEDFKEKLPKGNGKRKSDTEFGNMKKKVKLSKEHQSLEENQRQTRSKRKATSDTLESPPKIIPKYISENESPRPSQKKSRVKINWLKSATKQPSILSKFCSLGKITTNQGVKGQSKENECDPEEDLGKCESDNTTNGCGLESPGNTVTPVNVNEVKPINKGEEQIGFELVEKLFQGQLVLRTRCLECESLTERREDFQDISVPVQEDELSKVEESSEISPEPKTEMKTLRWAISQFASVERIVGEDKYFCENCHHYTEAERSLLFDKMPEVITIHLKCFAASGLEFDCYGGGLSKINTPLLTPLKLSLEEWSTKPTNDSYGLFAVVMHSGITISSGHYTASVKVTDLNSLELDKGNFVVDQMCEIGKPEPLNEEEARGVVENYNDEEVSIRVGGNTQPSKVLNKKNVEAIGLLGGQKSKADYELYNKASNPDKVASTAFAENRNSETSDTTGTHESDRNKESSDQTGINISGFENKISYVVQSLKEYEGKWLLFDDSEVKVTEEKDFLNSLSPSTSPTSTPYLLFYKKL
Background: Quantitative high-throughput screening tests each substance at several concentrations.
In the case of `CCOc1ccc2c(c1)C(C)=CC(C)(C)N2`, the activity change, negative = inhibition was -8.83% [at 11.4 µM].

With `COC(F)(F)C(Cl)Cl`, the Potency result is “inactive”.

For `O=C(O)CN(CCN(CC(=O)O)CC(=O)O)CC(=O)O`, the Potency entry was “inactive”.

`Cc1ccccc1`: the Potency entry was “inactive”.

Consider `CC(=O)N[C@@H](CC(=O)O)C(=O)N[C@@H](CCC(=O)O)C(=O)O` (Ac-Asp-Glu-OH), for which the Potency result is “inactive”.

Turning to `CCCC(=O)Nc1ncnc2c1ncn2[C@@H]1O[C@@H]2COP(=O)(O)O[C@H]2[C@H]1OC(=O)CCC`, the Potency entry is “inactive”.

On to `CCCCCCCC(=O)O`, for which the Potency result was “inactive”.

On to `CCCCC(CC)COC(=O)CC(C(=O)OCC(CC)CCCC)S(=O)(=O)O` (stereo not drawn), for which the Potency was 50.1 µM (active).

Consider `Cc1cn([C@H]2C[C@H](O)[C@@H](CO)O2)c(=O)[nH]c1=O`, for which the Potency result is “inactive”.

As to `Cc1c(C)c2c(c(C)c1O)CC[C@@](C)(CCC[C@H](C)CCC[C@H](C)CCCC(C)C)O2`, the Potency result was “inactive”.

On to `CCN(CC)Cc1cc(Nc2ccnc3cc(Cl)ccc23)ccc1O`, for which the Potency result was “inactive”.

`OCc1ccccc1O[C@@H]1O[C@H](CO)[C@@H](O)[C@H](O)[C@H]1O`: the Potency entry was “inactive”.

In the case of `CC(C)(C)C(=O)OCOC(=O)[C@@H]1N2C(=O)[C@@H](N=CN3CCCCCC3)[C@H]2SC1(C)C`, the Potency entry was “inactive”.

On to `Nc1c(N=Nc2ccc(-c3ccc(N=Nc4cc(S(=O)(=O)O)c5ccccc5c4N)cc3)cc2)cc(S(=O)(=O)O)c2ccccc12`, for which the Potency is 15.8 µM (active).

For `Clc1cc(Cl)c(OCC#CI)cc1Cl`, the Potency entry is “inactive”.

Take `CC1(C)C(C=C(Cl)Cl)C1C(=O)OCc1cccc(Oc2ccccc2)c1` (stereo not drawn): the Potency entry was “inactive”.

In the case of `O=C(O)CCC(=O)C(=O)O`, the Potency entry was “inactive”.

Consider `C[C@]12CCC(=O)C=C1CC[C@@H]1[C@@H]2[C@@H](O)C[C@@]2(C)[C@H]1CC[C@]2(O)C(=O)COP(=O)(O)O`, for which the Potency result was “inactive”.

Regarding `CC(O)CO` (stereo not drawn), the Potency entry was “inactive”.

Turning to `C=C1C(=CC=C2CCC[C@@]3(C)[C@@H]2CC[C@H]3[C@H](C)CCCC(C)C)C[C@@H](O)C[C@@H]1O`, the Potency was 22.4 µM (active).

For `CCCCCCCC/C=C\CCCCCCCC(=O)O`, the Potency was 35.5 µM (active).

Take `O=C(O)c1cc(O)c2c(c1)[O][Bi][O]2`: the Potency entry was “inactive”.

Take `O=C(O)CC/C=C\CC[C@H]1[C@@H](N2CCCCC2)[C@@H](O)C[C@@H]1OCc1ccc(-c2ccccc2)cc1`: the Potency entry is “inactive”.

For the compound `CCOC(C)=O`, the Potency result was “inactive”.

`Cc1ccccc1OCC(O)CNCCOc1ccc(C(N)=O)cc1` (stereo not drawn): the Potency entry is “inactive”.

On to `CC1=C(/C=C/C(C)=C/C=C/C(C)=C/C=C/C=C(C)/C=C/C=C(C)/C=C/C2=C(C)CCCC2(C)C)C(C)(C)CCC1`, for which the Potency entry is “inactive”.

On to `CC1=CCC(C(C)(C)O)CC1` (stereo not drawn), for which the Potency entry is “inactive”.

Take `COC(C(=O)C(O)C(C)O)C1Cc2cc3cc(OC4CC(OC5CC(O)C(O)C(C)O5)C(O)C(C)O4)c(C)c(O)c3c(O)c2C(=O)C1OC1CC(OC2CC(OC3CC(C)(O)C(O)C(C)O3)C(O)C(C)O2)C(O)C(C)O1` (stereo not drawn): the Potency result is “inactive”.
